Assay results from PubChem BioAssay (NCATS).
Records with an inconclusive call do not appear. Activity calls are given as the source filed them. Calls come from the whole dose curve; as a rule, active = well fitted inhibition curve with a large enough effect; inconclusive = small, poorly fitted or top-dose-only effect; inactive = flat fitted curve, though single readings scatter.

system: MCC-26; assay: qHTS assay to identify novel small-molecules to repurpose for Merkel cell carcinoma treatment (AID 1296009); conditions: MCC and control cell lines, CellTiter-Glo viability, 72 h; series mostly up to 46 µM; activity change, negative = cytotoxicity: at the top concentration; note: nearly all actives have a fitted effect of over 60% in size
Source text: MCC is a rare and aggressive neuroendocrine skin cancer with limited treatment options. Approximately 80% of MCCs have the Merkel cell polyomavirus (MCPyV) DNA integrated into the host genome (virus-positive: VP-MCC) and viral oncogenes drive oncogenesis. The remaining MCCs are virus-negative (VN-MCC) and are caused by UV mutagenesis. To identify novel treatments for VP-MCC and/or VN-MCC we screened three VP-MCC cell lines (WAGA, MKL-1, MKL-2), three VN-MCC cell lines (MCC-13, MCC-26, UISO), and four immortalized, non-transformed control cell lines (HaCaT, HEK293T, CRL7250, NIH-3T3) against ~2,400 compounds in the NCGC Pharmaceutical Collection (NPC) and ~1,900 compounds in the Mechanism Interrogation PlatE (MiPE). Using cell viability as a readout (CellTiter-Glo assay) we found both overlapping and distinct drugs that can be repurposed for the treatment of VP-MCC and VN-MCC.
A high-throughput screen was conducted in 1536-well white flat bottom plates (Corning) on a Kalypsys robotic system. Cell lines WAGA, MKL-1, MKL-2, MCC-13, MCC-26, UISO, HaCaT, HEK293T, CRL7250, and NIH-3T3 were screened against 2 small molecule annotated drug libraries NPC and MIPE in dose response (8 and 11 pt. respectively) measuring cell viability after 72 hours of incubation. […] A 1,536 pintool (Kalypsys) was used to transfer 23 nL of compound in DMSO to the 1,536-well assay plates. After 72 hr incubation at 37 degree celsius, 2.5 uL of CellTiter-Glo (Promega) was dispensed into each well using a BiorapTR. Plates were incubated at room temperature for 10 min, transferred to a ViewLux (PerkinElmer) and the luminescence was recorded using an exposure time of 2 seconds. Relative luminescence units (RLUs) were normalized to in-plate controls (no cells as a positive (cytotoxicity) control, DMSO as negative control) and the normalized data was processed using NCATS in-house software.
% is set by controls: 0 for no effect and ±100 for the full control effect; potency is the fitted concentration of half-maximal effect.

| Compound | Potency | activity change, negative = cytotoxicity |
| --- | --- | --- |
| CCCCCCCCCCCCCCCC[N+](C)(C)Cc1ccccc1 | 29.9 µM (active) | – |
| COc1cc2c(cc1OC)CN(C(=O)[C@H](C)N[C@@H](CCc1ccccc1)C(=O)O)[C@H](C(=O)O)C2 | – | 1.03% (inactive) |
| CCCCC(CC)CNC(=O)CC(C)OC(=O)CCC(=O)O (stereo not given) | – | -2.99% (inactive) |
| Cc1sccc1Br | – | -7.77% (inactive) |
| CC1(C)S[C@@H]2[C@H](NC(=O)C(c3ccccc3)S(=O)(=O)O)C(=O)N2[C@H]1C(=O)O (stereo not given in full) | – | -3.86% (inactive) |
| CN(C)CCCOC1(Cc2ccccc2)CCCCCC1 | – | 3.53% (inactive) |
| O=C(Oc1ccccc1)c1cccc(C(=O)Oc2ccccc2)c1 | – | 10.1% [at 92.7 µM] (inactive) |
| OCc1cccnc1 | – | 7.15% (inactive) |
| CCCCN(CCCC)C(C(N)=O)c1ccc(OC)cc1 (stereo not given) | – | 3.4% (inactive) |
| Cc1cc(C(C)(C)C)c(O)c(C(C)(C)C)c1 | – | 7.08% (inactive) |
| OC(CCCN1CCCCC1)(c1ccccc1)c1ccccc1 | – | -5.07% (inactive) |
| Cn1c(=O)c2c(ncn2CC(=O)O)n(C)c1=O | – | 5.98% (inactive) |
| CC(C)C(=O)Nc1cccc(C2CN3CCSC3=N2)c1 (stereo not given) | – | 3.21% (inactive) |
| CC(=O)[C@H]1CC[C@H]2[C@@H]3C=CC4=CC(=O)CC[C@@]4(C)[C@@H]3CC[C@]12C | – | -4.33% (inactive) |
| CO/N=C(/C(=O)N[C@@H]1C(=O)N2C(C(=O)O)=C(Cn3nnc(C)n3)CS[C@H]12)c1csc(N)n1 | – | 4.42% (inactive) |
| CCN1C(=O)c2ccccc2C1Nc1ccc(OCCN2CCCCC2)cc1 (stereo not given) | – | 4.54% (inactive) |
| CN(C)[C@@H]1C(=O)C(C(N)=O)=C(O)[C@@]2(O)C(=O)C3=C(O)c4c(O)cccc4C[C@H]3C[C@@H]12 | – | -12.7% (inactive) |
| COc1ccccc1N1CCN(CC(O)COc2cc(OC)c(OC)c(OC)c2)CC1 (stereo not given) | – | 1.73% (inactive) |
| CCOC(=O)[C@H](CCc1ccccc1)N[C@@H](C)C(=O)N(CC(=O)O)C1Cc2ccccc2C1 | – | 5.98% (inactive) |
| COC(=O)c1cc(Cl)ccc1OC | – | 10.7% (inactive) |

| Compound | Potency | activity change, negative = cytotoxicity |
| --- | --- | --- |
| COCCOCC(OC)OC | – | 10.2% (inactive) |
| CC[C@@]1(O)C(=O)OCc2c1cc1n(c2=O)Cc2c-1nc1ccccc1c2/C=N/OC(C)(C)C | 0.0944 µM (active) | – |
| C[C@H](CN1CCCC1)C(=O)c1ccc(C(F)(F)F)cc1 | – | -7.74% (inactive) |
| C/C(=C(/OCCOc1ccc(Cl)cc1)c1ccc(Cl)cc1Cl)n1ccnc1 | – | -12.6% (inactive) |
| O=C(CS(=O)Cc1ccco1)NC/C=C\COc1cc(CN2CCCCC2)ccn1 (stereo not given) | – | -8.54% (inactive) |
| O=C(O)c1ccc(OCCN2CCCCC2)cc1 | – | 9.46% (inactive) |
| CC(=O)O[C@H]1CC[C@@]2(C)C(=CC[C@@H]3[C@@H]2CC[C@]2(C)C(C(C)=O)=CC[C@@H]32)C1 | – | 1.54% (inactive) |
| C[C@@H](C1=C(CCN(C)C)Cc2ccccc21)c1ccccn1 | – | -1.42% (inactive) |
| Cc1oc(=O)oc1COC(=O)[C@@H]1N2C(=O)[C@@H](NC(=O)[C@H](N)c3ccccc3)[C@H]2SC1(C)C | – | 3.22% (inactive) |
| CC(=O)OCC(=O)[C@@]1(O)CCC2C3CCC4=CC(=O)CC[C@]4(C)C3[C@@H](O)C[C@@]21C (stereo not given in full) | – | -6.08% (inactive) |
| COC(=O)c1cc(Cl)ccc1NS(=O)(=O)C(F)(F)F | – | 5.12% (inactive) |
| COc1ccc(/C(C)=C/C(=O)O)c(OC)c1 | – | 12.5% (inactive) |
| CCC1(c2cnc[nH]2)Cc2ccccc2C1 | – | -10% (inactive) |
| CCc1cc2cc(OC)c(OC)cc2c(Cc2ccccc2)n1 | – | 3.44% (inactive) |
| CCCC(=O)c1cc(O)c(O)cc1O | – | -7.94% [at 92.7 µM] (inactive) |
| CCC(=O)Oc1ccc2c(c1)CC[C@@H]1[C@@H]2CC[C@@]2(C)[C@H]1C[C@@H](OC(=O)CC)[C@@H]2OC(=O)CC | – | -4.12% (inactive) |
| Cc1ccc2ccc(Cl)cc2n1 | – | 7.36% (inactive) |
| CC(=O)OCC(=O)[C@@]1(O)[C@H](OC(C)=O)C[C@H]2[C@@H]3CCC4=CC(=O)C=C[C@]4(C)[C@@]3(F)[C@@H](O)C[C@@]21C | – | 4.89% (inactive) |
| Nc1nc2ccccc2n1Cc1ccc(F)cc1 | – | -11% (inactive) |
| CCCC(=O)O[C@]1(C(=O)CCl)[C@@H](C)C[C@H]2[C@@H]3CCC4=CC(=O)C=C[C@]4(C)[C@@]3(F)C(=O)C[C@@]21C | – | -15.9% (inactive) |
